# Inconclusive results are not listed. Entries that show only a call come without a potency. Activity calls are given as the source filed them. Unless noted, calls follow the shape of the dose curve; as a rule, active = well fitted curve in the direction sought with a large enough effect; inconclusive = small, poorly fitted or top-dose-only effect, or another doubt; inactive = no such curve, though single readings can be large; an effect the other way counts as inactive or inconclusive.
# Experiments:
# [1] = target: Aldehyde dehydrogenase, mitochondrial (Homo sapiens) (UniProt P05091); assay: qHTS for Inhibitors of the Aldehyde Dehydrogenase Family (ALDH2) Confirmatory screens (AID 2061303; active = well fitted inhibition curve with a large enough effect; title and protocol of this record describe different tests; also: nearly all actives have a fitted effect of over 45% in size; also: potency is read from the fitted curve at half-maximal effect)
# [2] = qHTS for Inhibitors of the Aldehyde Dehydrogenase Family (ALDH1A2, ALDH1A3, ALDH2, ALDH3A1) (AID 2061307); also: nearly all actives have a fitted effect of over 50% in size; as to potency: test system not described further here; potency is read from the fitted curve at half-maximal effect
# [3] = target: Aldehyde dehydrogenase, mitochondrial (Homo sapiens) (UniProt P05091); assay: qHTS for Inhibitors of the Aldehyde Dehydrogenase Family (ALDH2) Primary screen (AID 2061308); also: nearly all actives have a fitted effect of over 55% in size
# [4] = target: Retinaldehyde dehydrogenase 3 (Homo sapiens) (UniProt P47895); assay: qHTS for Inhibitors of the Aldehyde Dehydrogenase Family (ALDH1A3) Confirmatory screens (AID 2061311); also: nearly all actives have a fitted effect of over 60% in size; also: potency is read from the fitted curve at half-maximal effect
# [5] = target: Retinaldehyde dehydrogenase 3 (Homo sapiens) (UniProt P47895); assay: qHTS for Inhibitors of the Aldehyde Dehydrogenase Family (ALDH1A3) Validation screen (AID 2061312); also: nearly all actives have a fitted effect of over 45% in size
# [6] = target: Retinal dehydrogenase 2 (Homo sapiens) (UniProt O94788); assay: qHTS for Inhibitors of the Aldehyde Dehydrogenase Family (ALDH1A2) Confirmation screens (AID 2061314); also: nearly all actives have a fitted effect of over 65% in size
# [7] = target: Retinaldehyde dehydrogenase 3 (Homo sapiens) (UniProt P47895); assay: qHTS for Inhibitors of the Aldehyde Dehydrogenase Family (ALDH1A3) Primary screen (AID 2061315)
# [8] = target: Aldehyde dehydrogenase 1A1 (Homo sapiens) (UniProt P00352); assay: qHTS for Inhibitors of the Aldehyde Dehydrogenase Family (ALDH1A1) Confirmatory screens (AID 2061316); also: nearly all actives have a fitted effect of over 65% in size; also: potency is read from the fitted curve at half-maximal effect
compound,measurement,setting,value
CC(C)NC(=O)Cc1csc2nc(-c3ccccc3)cn12,Potency,[1],inactive
O=C(Nc1cccc(-c2ccco2)c1)C1CCN(Cc2ccc(CO)o2)CC1,Potency,[1],inactive
CCc1cccc(CC)c1NC(=O)CN(C)S(=O)(=O)c1ccc2c(c1)n(C)c(=O)c(=O)n2C,Potency,[1],inactive
O=C(CCC1CCCN(S(=O)(=O)c2ccc(F)cc2)C1)NCCCN1CCOCC1 (centres undefined),Potency,[1],inactive
Cc1cc2occ(CN(C)CCN(C)Cc3cn(-c4cccc(C(F)(F)F)c4)c4ccccc34)c(=O)c2cc1C,Potency,[1],inactive
same,Potency,[2],inactive
same,Potency,[3],inactive
same,Potency,[4],inactive
same,Potency,[5],inactive
same,Potency,[6],inactive
same,Potency,[7],inactive
same,Potency,[8],10.1 µM (active)
C[C@H]1CO[C@@H]2Cn3cc(C(=O)NCc4ccc(F)cc4F)c(=O)c(O)c3C(=O)N12,Potency,[1],inactive
same,Potency,[2],inactive
same,Potency,[3],inactive
same,Potency,[4],inactive
same,Potency,[5],inactive
same,Potency,[6],inactive
same,Potency,[7],inactive
same,Potency,[8],inactive
O=C(NCc1cccs1)c1nc(-c2ccc(F)cc2)c2ccccn12,Potency,[1],inactive
same,Potency,[2],inactive
CCC(=O)N1CCc2cc(S(=O)(=O)NC(Cc3ccccc3)C(=O)Nc3ccc(C)cc3)ccc21 (centres undefined),Potency,[1],inactive
CCN1CCN(C(=O)N[C@@H](C(=O)N[C@@H]2C(=O)N3[C@@H]2SC(C)(C)[C@@H]3C(=O)O)c2ccccc2)C(=O)C1=O,Potency,[1],inactive
same,Potency,[2],inactive
same,Potency,[3],inactive
same,Potency,[4],inactive
same,Potency,[5],inactive
same,Potency,[6],inactive
same,Potency,[7],inactive
same,Potency,[8],inactive
COc1ccc(O)c(C2Nc3ccccc3C(=O)N2Cc2ccccc2)c1 (centres undefined),Potency,[1],inactive
same,Potency,[2],12.7 µM (active)
same,Potency,[3],inactive
COc1ccc2c(c1)CCc1c(C(=O)Nc3cc(C)ccc3O)noc1-2,Potency,[1],inactive
CCN1C(=O)c2ccccc2S(=O)c2ccc(C(=O)NCc3ccc(C)cc3)cc21 (centres undefined),Potency,[1],inactive
Cc1nn(CC(=O)N[C@H](C)c2ccccc2)c(=O)n1-c1ccc2c(c1)OCO2,Potency,[1],inactive
CC(C)c1ccccc1-c1ncc(F)c(NCc2ccc(-c3cccnc3)cc2)n1,Potency,[1],5.01 µM (active)
same,Potency,[2],14.1 µM (active)
same,Potency,[3],inactive
same,Potency,[4],8.96 µM (active)
same,Potency,[6],inactive
CCc1ccc(NC(=O)COCc2cc(-c3ccc(F)cc3)on2)cc1,Potency,[1],inactive
CN(C)C(=O)c1ccc(-c2ccc3ncn(-c4ccc(F)cc4F)c(=O)c3n2)cc1,Potency,[1],inactive
COc1cccc(N2CCN(C(=O)CCS(=O)(=O)c3ccc4c(c3)oc(=O)n4C)CC2)c1,Potency,[1],inactive
O=c1c2nc(-c3ccc(F)cc3)ccc2ncn1Cc1ccccn1,Potency,[1],inactive
Cc1nc(CNC(=O)c2csc(-c3ccc(C(F)(F)F)cc3)n2)no1,Potency,[1],inactive
O=C(Nc1ccccc1Cl)c1cnc2ccc(C3CCNCC3)cn12,Potency,[1],inactive
same,Potency,[2],inactive
same,Potency,[3],inactive
same,Potency,[4],inactive
same,Potency,[5],inactive
same,Potency,[6],inactive
same,Potency,[7],inactive
Cc1ccc([S+](=O)([O-])NCCNC(=O)c2ccc(-c3cccc(C(F)(F)F)c3)cc2)cc1,Potency,[1],inactive
CCN(CC)S(=O)(=O)c1ccc2c(c1)N(CC(=O)Nc1cccc(C#N)c1)C(=O)CO2,Potency,[1],inactive
Oc1cc(Nc2cccnc2)cc2cccnc12,Potency,[1],inactive
same,Potency,[2],inactive
same,Potency,[3],inactive
same,Potency,[4],0.283 µM (active)
same,Potency,[6],inactive
C=C(C(=O)OC)C1CCC2(C)C(O[C@@H]3O[C@H](CO)[C@@H](O)[C@H](O)[C@H]3O)CC(=O)C(C)C2C1O (some centres undefined),Potency,[1],inactive
same,Potency,[2],inactive
same,Potency,[3],inactive
same,Potency,[4],11 µM (active)
same,Potency,[6],inactive
COc1ccc(-c2cnc(C)o2)cc1S(=O)(=O)Nc1ccc(C)c(F)c1,Potency,[1],inactive
O=C(c1cccc(Br)c1)N1CCN(Cc2cc(=O)n3nc(-c4ccccc4)sc3n2)CC1,Potency,[1],inactive
CCC(C)NC(=O)c1ccc(-c2cccc(C#N)c2)o1 (centres undefined),Potency,[1],inactive
Oc1cc(Nc2ccccc2)cc2cccnc12,Potency,[1],inactive
same,Potency,[2],inactive
same,Potency,[3],inactive
same,Potency,[4],0.283 µM (active)
same,Potency,[6],inactive
Cc1ccc(-c2cnc(N3CCC(C(N)=O)CC3)s2)cc1,Potency,[1],25.1 µM (active)
same,Potency,[2],10.1 µM (active)
same,Potency,[3],inactive
Cn1c(=O)c(=O)n(C)c2cc(S(=O)(=O)N3CCN(c4ccccc4)CC3)ccc21,Potency,[1],inactive
CCOc1ccc(-c2csc(-c3nc(-c4ccc(Br)s4)cs3)n2)cc1,Potency,[1],inactive
COC(=O)[C@@]1(c2ccc(C)cc2)C[C@H]1CN1CCC(O)(c2ccccc2)CC1,Potency,[1],inactive
same,Potency,[2],inactive
same,Potency,[3],inactive
same,Potency,[4],inactive
same,Potency,[5],inactive
same,Potency,[6],inactive
same,Potency,[7],inactive
same,Potency,[8],inactive
CCOC(=O)c1ccccc1NC(=O)N1CCN(Cc2cc(=O)n3nc(-c4ccccc4)sc3n2)CC1,Potency,[1],inactive
O=C(NCc1cccc(C(F)(F)F)c1)c1ccc2nc(-c3ccncc3)oc2c1,Potency,[1],inactive
CC(C)C[C@H]1C(=O)N2CCC[C@H]2[C@]2(O)O[C@](NC(=O)[C@@H]3C=C4c5cccc6[nH]c(Br)c(c56)C[C@H]4N(C)C3)(C(C)C)C(=O)N12,Potency,[1],inactive
same,Potency,[2],inactive
O=C(NC1CCCc2c1cnn2-c1ccc(F)cc1F)c1ccncc1 (centres undefined),Potency,[1],inactive
same,Potency,[2],inactive
same,Potency,[3],inactive
same,Potency,[4],inactive
same,Potency,[6],inactive
same,Potency,[7],inactive
COc1cccc(C2c3c(ncn(CCCN4CCOCC4)c3=N)Oc3ccc4ccccc4c32)c1 (centres undefined),Potency,[1],inactive
same,Potency,[2],inactive
same,Potency,[3],inactive
same,Potency,[4],inactive
same,Potency,[6],inactive
same,Potency,[7],inactive
same,Potency,[8],inactive

# Reference: PubChem BioAssay (NCATS)
